Reference: ChEMBL document CHEMBL3988442, “University of Dundee, Small-Polar-MMV Screening Library” (2021)
For some of these results: Entries with a potency or affinity are not part of this list.

Key:
Design in all cases: scale not given: direction of the effect not stated beside the values
[1] = target: Protein translocase subunit SecA (Escherichia coli (strain K12)) (UniProt P10408); assay: Assay to Identify E. coli SecA ATPase Inhibitors; format: functional; settings: 30 µM
[2] = target: T1, Ubiquitin-activating enzyme e1, putative (Leishmania donovani (strain BPK282A1)) (UniProt E9BSI1); assay: Leishmania donovani Ubiquitin Activating Enzyme (LdE1); format: functional; settings: 30 µM
T1 sequence (whole entry): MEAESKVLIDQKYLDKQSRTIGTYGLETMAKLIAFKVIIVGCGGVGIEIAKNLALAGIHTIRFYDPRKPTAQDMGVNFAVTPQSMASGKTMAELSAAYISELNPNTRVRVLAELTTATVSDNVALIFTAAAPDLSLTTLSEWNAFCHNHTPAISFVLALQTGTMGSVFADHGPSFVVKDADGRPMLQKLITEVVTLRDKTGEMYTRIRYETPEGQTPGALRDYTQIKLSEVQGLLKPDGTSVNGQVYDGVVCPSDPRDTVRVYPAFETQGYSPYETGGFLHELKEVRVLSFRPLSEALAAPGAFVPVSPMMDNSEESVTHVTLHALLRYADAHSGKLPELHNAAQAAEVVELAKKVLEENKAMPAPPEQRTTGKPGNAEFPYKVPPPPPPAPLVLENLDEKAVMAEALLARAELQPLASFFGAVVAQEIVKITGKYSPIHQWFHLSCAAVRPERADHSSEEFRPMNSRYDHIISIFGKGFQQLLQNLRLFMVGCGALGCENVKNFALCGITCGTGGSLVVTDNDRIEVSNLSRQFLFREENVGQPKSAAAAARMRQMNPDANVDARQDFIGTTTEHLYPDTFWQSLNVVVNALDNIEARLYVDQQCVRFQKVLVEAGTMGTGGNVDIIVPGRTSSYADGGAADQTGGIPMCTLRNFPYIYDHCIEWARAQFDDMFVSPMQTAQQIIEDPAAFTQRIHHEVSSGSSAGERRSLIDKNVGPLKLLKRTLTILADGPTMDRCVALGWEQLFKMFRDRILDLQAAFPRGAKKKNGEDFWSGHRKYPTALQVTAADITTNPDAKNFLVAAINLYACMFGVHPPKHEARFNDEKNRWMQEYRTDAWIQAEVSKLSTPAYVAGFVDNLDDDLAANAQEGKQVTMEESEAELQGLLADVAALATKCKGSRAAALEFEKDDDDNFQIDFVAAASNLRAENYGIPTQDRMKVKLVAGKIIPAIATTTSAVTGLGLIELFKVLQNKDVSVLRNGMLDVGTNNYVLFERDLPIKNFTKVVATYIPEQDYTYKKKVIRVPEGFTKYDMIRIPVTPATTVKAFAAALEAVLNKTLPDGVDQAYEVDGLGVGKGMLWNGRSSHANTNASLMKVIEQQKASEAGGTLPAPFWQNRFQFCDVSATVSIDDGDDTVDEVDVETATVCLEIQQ

[3] = target: AMP-activated protein kinase, AMPK (Homo sapiens) (UniProt P54646+O43741+P54619+Q9UGJ0+Q9Y478+Q13131+Q9UGI9); assay: AMP-dependent Kinase enzyme assay. An in vitro enzyme assay that detects ADP turnover that is directly proportional to AMPK activity. This uses naive AMPK that is activated during the assay with MK-8722; format: functional; settings: 30 µM
[4] = target: Sialic acid-binding Ig-like lectin 9 (Homo sapiens) (UniProt Q9Y336); assay: Hs-Siglec9 ALPHAscreen SOP 20170721; settings: 10 µM
[5] = tested on: Trypanosoma cruzi; assay: Trypanosoma cruzi phosphomannomutase and mannose-1-phosphate guanylyltransferase assay; format: functional; settings: 10 µM
[6] = target: T2, Arginase-2, mitochondrial (Homo sapiens) (UniProt P78540); assay: in vitro enzyme assay to detect the production of urea directly proportional to the activity of Arginase II; format: functional; settings: 33.3 µM; further: in the data most compounds retested in dose-response had high values
T2 sequence (whole entry): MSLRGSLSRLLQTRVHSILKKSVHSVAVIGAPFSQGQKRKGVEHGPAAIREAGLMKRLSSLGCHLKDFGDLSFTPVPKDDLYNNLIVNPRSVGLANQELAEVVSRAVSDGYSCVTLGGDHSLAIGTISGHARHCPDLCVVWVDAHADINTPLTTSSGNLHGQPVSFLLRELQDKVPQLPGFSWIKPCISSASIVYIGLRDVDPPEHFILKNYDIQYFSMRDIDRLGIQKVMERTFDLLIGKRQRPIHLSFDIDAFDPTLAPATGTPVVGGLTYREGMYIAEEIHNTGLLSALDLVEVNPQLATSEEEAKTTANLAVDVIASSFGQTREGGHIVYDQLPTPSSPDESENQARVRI

[7] = target: T3, Proteasome subunit beta (Trypanosoma cruzi) (UniProt O96673); assay: Trypanosoma cruzi proteasome chymotrypsin-like activity (TcProtChymo) assay.; further: in the data most compounds retested in dose-response had high values; format: functional; settings: 9.37 µM
T3 sequence (whole entry): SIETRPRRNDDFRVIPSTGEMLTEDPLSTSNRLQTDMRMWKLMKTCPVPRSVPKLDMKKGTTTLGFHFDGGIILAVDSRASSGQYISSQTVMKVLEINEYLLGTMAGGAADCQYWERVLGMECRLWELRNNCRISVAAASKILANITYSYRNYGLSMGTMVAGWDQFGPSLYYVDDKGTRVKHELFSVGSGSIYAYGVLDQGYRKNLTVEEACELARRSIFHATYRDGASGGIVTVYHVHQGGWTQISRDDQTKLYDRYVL

[8] = organism: Homo sapiens; assay: To identify inhibition of the IFN signalling (Jak-Stat) pathway via expression of an eGFP reporter gene under the control of an IFN-stimulated response element (ISRE) containing MxA promoter.; format: functional; settings: 30 µM
[9] = target: T4, Tyrosyl-tRNA synthetase, putative (Trypanosoma cruzi (strain CL Brener)) (UniProt Q4DSP6); assay: Trypanosoma cruzi tyrosyl tRNA synthetase (TcYRS) _High Tyrosine SOP; format: functional; settings: 30 µM; further: in the data most compounds retested in dose-response had high values
T4 sequence (whole entry): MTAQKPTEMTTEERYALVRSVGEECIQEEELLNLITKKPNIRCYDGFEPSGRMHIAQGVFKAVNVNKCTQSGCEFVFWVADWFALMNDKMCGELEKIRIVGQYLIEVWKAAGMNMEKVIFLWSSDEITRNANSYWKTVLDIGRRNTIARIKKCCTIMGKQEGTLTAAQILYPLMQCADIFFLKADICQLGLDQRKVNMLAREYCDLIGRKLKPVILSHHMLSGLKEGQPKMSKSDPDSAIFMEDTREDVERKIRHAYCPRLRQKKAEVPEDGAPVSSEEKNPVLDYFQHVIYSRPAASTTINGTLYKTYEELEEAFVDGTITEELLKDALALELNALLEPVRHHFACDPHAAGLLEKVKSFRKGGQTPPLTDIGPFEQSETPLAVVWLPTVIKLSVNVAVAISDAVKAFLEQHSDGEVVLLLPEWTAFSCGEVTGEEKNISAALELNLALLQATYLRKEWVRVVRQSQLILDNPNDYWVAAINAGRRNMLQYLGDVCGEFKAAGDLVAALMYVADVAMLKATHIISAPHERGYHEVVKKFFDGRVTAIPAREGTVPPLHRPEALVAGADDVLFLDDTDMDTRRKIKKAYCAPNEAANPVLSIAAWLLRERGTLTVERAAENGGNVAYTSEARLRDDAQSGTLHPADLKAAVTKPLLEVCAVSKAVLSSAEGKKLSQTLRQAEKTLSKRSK

[10] = target: T4, Tyrosyl-tRNA synthetase, putative (Trypanosoma cruzi (strain CL Brener)); assay: Trypanosoma cruzi tyrosyl tRNA synthetase (TcYRS) SOP; format: functional; settings: 30 µM
[11] = target: Chromo domain-containing protein 1 (Saccharomyces cerevisiae (strain ATCC 204508 / S288c) (Baker's yeast)) (UniProt P32657); assay: ScCHD-1 Enzyme Inhibition Assay; format: functional; settings: 30 µM; further: in the data most compounds retested in dose-response had high values
Sequence of Chromo domain-containing protein 1 (Saccharomyces cerevisiae (strain ATCC 204508 / S288c) (Baker's yeast)) (P32657 whole entry, the tested form may be a part): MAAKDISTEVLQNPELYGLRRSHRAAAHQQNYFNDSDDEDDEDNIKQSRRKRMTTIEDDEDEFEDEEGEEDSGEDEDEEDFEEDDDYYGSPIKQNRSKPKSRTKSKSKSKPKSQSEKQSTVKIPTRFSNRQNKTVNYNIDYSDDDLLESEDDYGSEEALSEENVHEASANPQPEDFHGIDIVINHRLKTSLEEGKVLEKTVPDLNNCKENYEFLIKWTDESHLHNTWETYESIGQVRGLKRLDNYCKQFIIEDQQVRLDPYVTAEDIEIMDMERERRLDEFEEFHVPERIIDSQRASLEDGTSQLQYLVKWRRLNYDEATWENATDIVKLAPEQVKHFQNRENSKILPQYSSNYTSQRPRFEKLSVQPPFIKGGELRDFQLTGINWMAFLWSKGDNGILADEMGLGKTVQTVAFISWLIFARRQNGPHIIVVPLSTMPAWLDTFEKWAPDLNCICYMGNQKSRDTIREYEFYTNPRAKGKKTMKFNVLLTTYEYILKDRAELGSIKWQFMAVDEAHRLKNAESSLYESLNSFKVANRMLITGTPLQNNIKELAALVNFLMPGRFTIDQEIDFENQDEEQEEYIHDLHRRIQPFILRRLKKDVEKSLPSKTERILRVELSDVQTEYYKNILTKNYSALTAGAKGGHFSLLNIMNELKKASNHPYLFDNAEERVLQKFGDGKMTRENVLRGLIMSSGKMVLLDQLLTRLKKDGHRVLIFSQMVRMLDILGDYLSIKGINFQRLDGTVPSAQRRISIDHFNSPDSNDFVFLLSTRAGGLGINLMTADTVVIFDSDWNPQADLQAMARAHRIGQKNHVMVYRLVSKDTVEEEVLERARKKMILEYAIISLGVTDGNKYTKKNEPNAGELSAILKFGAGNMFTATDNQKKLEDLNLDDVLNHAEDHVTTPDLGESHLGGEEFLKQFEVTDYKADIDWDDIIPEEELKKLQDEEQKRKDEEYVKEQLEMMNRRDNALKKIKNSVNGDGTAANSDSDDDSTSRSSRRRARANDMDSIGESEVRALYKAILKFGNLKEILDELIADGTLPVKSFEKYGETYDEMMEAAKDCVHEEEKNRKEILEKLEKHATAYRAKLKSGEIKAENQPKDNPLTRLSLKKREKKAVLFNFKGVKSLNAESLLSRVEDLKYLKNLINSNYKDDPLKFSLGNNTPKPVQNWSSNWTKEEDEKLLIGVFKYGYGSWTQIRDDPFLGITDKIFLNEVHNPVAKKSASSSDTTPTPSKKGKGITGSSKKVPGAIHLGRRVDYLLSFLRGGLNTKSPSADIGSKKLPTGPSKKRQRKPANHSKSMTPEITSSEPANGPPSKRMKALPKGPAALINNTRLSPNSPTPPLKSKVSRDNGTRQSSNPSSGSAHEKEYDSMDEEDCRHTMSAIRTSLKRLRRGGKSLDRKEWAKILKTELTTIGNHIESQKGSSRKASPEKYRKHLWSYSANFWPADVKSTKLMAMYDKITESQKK

Sequence of Sialic acid-binding Ig-like lectin 9 (Homo sapiens) (Q9Y336 whole entry): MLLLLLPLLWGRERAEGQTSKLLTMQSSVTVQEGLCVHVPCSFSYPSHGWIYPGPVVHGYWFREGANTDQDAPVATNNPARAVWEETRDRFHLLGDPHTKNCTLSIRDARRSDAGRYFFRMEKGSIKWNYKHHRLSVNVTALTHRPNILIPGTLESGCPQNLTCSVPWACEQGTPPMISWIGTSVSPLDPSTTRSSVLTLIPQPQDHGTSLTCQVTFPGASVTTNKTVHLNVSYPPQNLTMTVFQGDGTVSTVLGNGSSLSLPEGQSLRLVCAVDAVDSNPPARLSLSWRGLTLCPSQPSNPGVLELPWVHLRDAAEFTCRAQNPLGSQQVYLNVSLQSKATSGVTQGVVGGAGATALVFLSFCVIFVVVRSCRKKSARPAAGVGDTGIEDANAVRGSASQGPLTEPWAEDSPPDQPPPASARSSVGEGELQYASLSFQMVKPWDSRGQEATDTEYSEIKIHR
Sequence of Protein translocase subunit SecA (Escherichia coli (strain K12)) (P10408 whole entry): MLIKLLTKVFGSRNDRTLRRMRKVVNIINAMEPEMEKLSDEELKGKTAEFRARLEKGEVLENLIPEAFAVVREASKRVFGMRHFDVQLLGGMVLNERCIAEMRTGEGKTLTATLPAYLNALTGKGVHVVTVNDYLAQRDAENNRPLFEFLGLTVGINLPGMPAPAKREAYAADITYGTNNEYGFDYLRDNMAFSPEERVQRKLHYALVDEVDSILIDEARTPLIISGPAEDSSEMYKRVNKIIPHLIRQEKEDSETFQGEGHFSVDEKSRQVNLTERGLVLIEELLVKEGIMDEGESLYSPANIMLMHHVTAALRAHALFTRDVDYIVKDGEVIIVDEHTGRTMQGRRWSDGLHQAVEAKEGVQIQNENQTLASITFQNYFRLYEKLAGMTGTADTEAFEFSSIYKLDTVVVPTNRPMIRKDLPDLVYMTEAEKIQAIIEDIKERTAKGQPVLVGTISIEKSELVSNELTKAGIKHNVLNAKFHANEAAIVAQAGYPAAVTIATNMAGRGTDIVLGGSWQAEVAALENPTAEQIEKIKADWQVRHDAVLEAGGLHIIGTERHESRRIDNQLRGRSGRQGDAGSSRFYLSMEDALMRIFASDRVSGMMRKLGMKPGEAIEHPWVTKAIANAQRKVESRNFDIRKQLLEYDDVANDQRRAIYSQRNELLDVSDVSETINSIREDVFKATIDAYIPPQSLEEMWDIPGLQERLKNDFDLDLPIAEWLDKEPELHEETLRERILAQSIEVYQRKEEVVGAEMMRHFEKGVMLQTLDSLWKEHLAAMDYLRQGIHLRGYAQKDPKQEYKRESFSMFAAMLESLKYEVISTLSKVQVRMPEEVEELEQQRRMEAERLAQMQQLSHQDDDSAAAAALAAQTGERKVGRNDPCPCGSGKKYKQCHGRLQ

Compound | Percent Effect [1] [%] | Percent Effect [2] [%] | Percent Effect [3] [%] | Percent Effect [4] [%] | Percent Effect [5] [%] | Percent Effect [6] [%] | Percent Effect [7] [%] | Percent Effect [8] [%] | Percent Effect [9] [%] | Percent Effect [10] [%] | Percent Effect [11] [%]
CCn1cc(N2Cc3nc(N4CCN(C)CC4)ncc3C2=O)cn1 | -4.57 | 4 | 4.85 | 8.98 | -1.97 | -13.2 | 15.2 | -0.771 | 6.35 | 12.8 | -11.9
FC(F)(F)COCCN1CCN(c2ccc3nncn3n2)CC1 | -4.65 | 10.4 | 0.707 | 9.49 | 4.87 | -3.92 | 2.87 | -15.5 | 5.83 | 14.6 | -6.46
COc1cccc2c1OCC(NC(=O)NCc1cccs1)C2 (stereo not drawn) | -7.48 | 15.8 | 0.286 | 9.16 | 0.876 | -2.37 | 9.11 | 5.73 | 4.25 | 13 | -6.35
O=C(CN1CCN(CC(O)C2CC2)CC1)NCc1ccc(F)cc1 (stereo not drawn) | -3.06 | 10.4 | 6.87 | 0.218 | 4.83 | 9.68 | 13.1 | 22.2 | 8.47 | 19.2 | -7.59
COc1cc(C)nc(N2CCN(C(=O)c3ccc(Cl)o3)CC2)n1 | -3.23 | 2.7 | -4.07 | -1.86 | 2.17 | -0.802 | -3.06 | -0.0966 | 2.46 | 3.7 | 1.52
O=C(NCCc1c[nH]cn1)c1ccc2c(c1)C(=O)N(C1CC1)C2=O | -0.201 | 1.33 | 5.05 | 2.3 | -8.64 | 0.176 | 11.7 | -8.34 | 6.35 | 7.69 | -4.66
CCn1ncnc1C(C)NC(=O)C1CCN(C(=O)COC)CC1 (stereo not drawn) | -7.01 | 8.11 | -1.09 | 0.673 | -0.489 | 4.22 | 9.19 | 1.26 | 10.8 | 18.5 | -2.43
O=C(CCNS(=O)(=O)c1ccc2c(c1)CCCC2)NCc1ccoc1 | -5 | 5.33 | 8.4 | 5.02 | -2.43 | -2.08 | 8.37 | 14.2 | 4.92 | 11.1 | -6.46
